Results from PubChem BioAssay (Tox21).
Results filed as inconclusive are left out. Entries that show only a call come without a potency. The source made the active and inactive calls. Unless noted, calls follow the shape of the dose curve; as a rule, active = well fitted curve in the direction sought with a large enough effect in the repeat runs; inconclusive = weak or mixed curves; inactive = no such curve, though single readings can be large; an effect the other way counts as inactive or inconclusive.

What was measured:
[1] = A CellTox Green Cytotoxicity Assay to monitor cytotoxicity in HepG2 cells - 0 hour (AID 1224882); also: nearly all actives have a fitted effect of over 35% in size; also: potency is read from the fitted curve at half-maximal effect
In short: (§1)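 Continuous culture of HepG2 cells with a membrane-impermeant DNA dye; rising fluorescence marks dead cells. Compound exposure lasted up to 40 h at 37 C, with reads every 8 h from 0 h.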

[2] = A CellTox Green Cytotoxicity Assay to monitor cytotoxicity in HepG2 cells - 32 hour (AID 1224883); also: nearly all actives have a fitted effect of over 50% in size; also: potency is read from the fitted curve at half-maximal effect
In short: as §1

[3] = A CellTox Green Cytotoxicity Assay to monitor cytotoxicity in HEK293 cells - 8 hour (AID 1224884); also: nearly all actives have a fitted effect of over 35% in size; also: potency is read from the fitted curve at half-maximal effect
In short: (§2)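 Each value comes from one timepoint of a single continuous run in which HEK293 cells with CellTox Green were exposed to compound for up to 40 h at 37 C, dye fluorescence rising with cell death.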

[4] = qHTS RealTime-Glo MT Cell Viability Assay in HepG2 cells - 16 hour (AID 1224885); also: nearly all actives have a fitted effect of over 50% in size; also: potency is read from the fitted curve at half-maximal effect
In short: (§3)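 Viability was tracked continuously by NanoLuc luminescence from prosubstrate reduced by living HepG2 cells, at successive time points over 40 h of compound exposure. Cells with reagent were preincubated 5 h at 37 °C before compound addition.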

[5] = qHTS RealTime-Glo MT Cell Viability Assay in HEK293 cells - 24 hour (AID 1224886); also: nearly all actives have a fitted effect of over 50% in size; also: potency is read from the fitted curve at half-maximal effect
In short: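 Viability tracked continuously by luminescence as live cells reduce a prosubstrate for NanoLuc; HEK293 cells preincubated 5 h, compound-treated at 37 C, and read at 0, 8, 16, 24, 32 and 40 h.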

[6] = qHTS RealTime-Glo MT Cell Viability Assay in HEK293 cells - 8 hour (AID 1224887); also: nearly all actives have a fitted effect of over 50% in size; also: potency is read from the fitted curve at half-maximal effect
In short: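 qHTS format; HEK293 cells with NanoLuc/prosubstrate reagent, 37 C/5% CO2 for 5 h pre-dosing; compounds 23 nL in DMSO; luminescence at each time point reflects viable cells.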

[7] = A CellTox Green Cytotoxicity Assay to monitor cytotoxicity in HEK293 cells - 16 hour (AID 1224888); also: nearly all actives have a fitted effect of over 35% in size; also: potency is read from the fitted curve at half-maximal effect
In short: as §2

[8] = qHTS RealTime-Glo MT Cell Viability Assay in HepG2 cells - 0 hour (AID 1224889); also: nearly all actives have a fitted effect of over 50% in size
In short: as §3

[9] = A CellTox Green Cytotoxicity Assay to monitor cytotoxicity in HepG2 cells - 8 hour (AID 1224890); also: nearly all actives have a fitted effect of over 45% in size; also: potency is read from the fitted curve at half-maximal effect
In short: as §1

[10] = qHTS assay to identify small molecule antagonists of the estrogen receptor alpha (ER-alpha) signaling pathway using the BG1 cell line in the presence of 0.1 nM 17-beta-estradiol - cell viability counter screen (AID 1259241); also: nearly all actives have a fitted effect of over 40% in size; also: potency is read from the fitted curve at half-maximal effect
In short: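 Cytotoxicity counter-screen: live-cell protease activity measured by fluorescence (30 min reagent step) in the same wells. Cells were VM7Luc4E2 with endogenous ER-alpha and ERE-driven luciferase, treated 22 hr at 37C alongside 0.1 nM 17beta-estradiol final.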

[11] = qHTS assay to identify small molecule HDAC inhibitors - cell viability counter screen (AID 1259365); also: nearly all actives have a fitted effect of over 50% in size; also: potency is read from the fitted curve at half-maximal effect
In short: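 CellTiter-Glo luminescence (30 min, room temperature) reported viability after a 2 h compound exposure at 37 C. Cells: wild-type HCT-116, 1,500 per well, seeded the night before.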

[12] = qHTS assay to identify small molecule agonists of the sonic hedgehog signaling (Shh) pathway - cell viability counter screen (AID 1259366); also: nearly all actives have a fitted effect of over 50% in size; also: potency is read from the fitted curve at half-maximal effect
In short: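 Cytotoxicity counter screen: CellTiter-Fluor reagent added after 23 h compound exposure, then 1 h at 37C and fluorescence read. Cells were 3T3 Gli1-Luc, seeded 2,000 per well and dosed 4 h post-plating.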

[13] = qHTS assay to identify small molecule antagonists of the sonic hedgehog signaling (Shh) pathway - cell viability counter screen (AID 1259367); also: nearly all actives have a fitted effect of over 55% in size; also: potency is read from the fitted curve at half-maximal effect
In short: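 Using CellTiter-Fluor, viability of Gli1-Luc reporter 3T3 cells is read by fluorescence in the wells used for the Shh luciferase assay. Treatment lasts 23 hr with conditioned medium, then reagent 1 hr at 37C.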

[14] = qHTS assay to identify small molecule agonists of the sonic hedgehog signaling (Shh) pathway (AID 1259368; calls by dose curve;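 also: NIH/3T3-derived 3T3Gli1-Luc cells carrying a stable Gli1-driven firefly luciferase reporter; series mostly up to about 92 µM; nearly all actives have a fitted effect of over 15% in size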)
In short: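 Luminescent signal was taken as a measure of Gli1-controlled luciferase expression in stably transfected NIH/3T3-derived cells that had been treated for 24 hr with compounds delivered in DMSO.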

[15] = target: Estrogen receptor (Homo sapiens) (UniProt P03372); assay: qHTS assay to identify small molecule antagonists of the estrogen receptor alpha (ER-alpha) signaling pathway using the BG1 cell line in the presence of 0.1 nM 17-beta-estradiol (AID 1259244); also: nearly all actives have a fitted effect of over 50% in size; also: potency is read from the fitted curve at half-maximal effect
Sequence of Estrogen receptor (Homo sapiens) (P03372 whole entry, looked up): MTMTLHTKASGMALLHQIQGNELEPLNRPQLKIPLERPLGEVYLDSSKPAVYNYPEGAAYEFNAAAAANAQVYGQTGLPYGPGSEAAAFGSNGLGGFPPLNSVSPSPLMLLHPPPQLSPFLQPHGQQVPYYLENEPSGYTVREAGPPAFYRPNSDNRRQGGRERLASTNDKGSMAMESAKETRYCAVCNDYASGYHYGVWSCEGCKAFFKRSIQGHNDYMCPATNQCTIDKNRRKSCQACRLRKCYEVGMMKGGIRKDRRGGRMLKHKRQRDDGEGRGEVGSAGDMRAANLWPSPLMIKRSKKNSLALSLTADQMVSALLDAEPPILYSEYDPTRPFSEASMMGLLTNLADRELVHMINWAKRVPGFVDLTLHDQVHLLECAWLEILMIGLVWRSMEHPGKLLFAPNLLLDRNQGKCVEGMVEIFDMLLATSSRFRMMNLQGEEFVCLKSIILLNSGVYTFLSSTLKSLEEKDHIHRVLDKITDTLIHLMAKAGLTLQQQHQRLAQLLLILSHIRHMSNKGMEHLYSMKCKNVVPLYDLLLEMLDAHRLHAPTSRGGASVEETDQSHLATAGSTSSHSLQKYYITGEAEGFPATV
In short: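 Quantitative high-throughput screen in VM7Luc4E2 cells: compound plus 0.1 nM E2 (final), 22 h, 37C, 5% CO2; ONE-Glo added, 30 min room temperature, luminescence measured.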

[16] = qHTS assay to identify small molecule HDAC inhibitors (AID 1259364); also: top concentration of the series differs between compounds; nearly all actives have a fitted effect of over 45% in size
In short: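 Endogenous HDAC class I/II activity was measured in wild-type HCT-116 cells by HDAC-Glo luminescence after 2 h compound treatment.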

[17] = qHTS assay to identify small molecule antagonists of the sonic hedgehog signaling (Shh) pathway (AID 1259369; calls by dose curve; also: nearly all actives have a fitted effect of over 45% in size; also: potency is read from the fitted curve at half-maximal effect)
In short: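 Screening used 3T3Gli1-Luc cells at 2,000 per well, compounds delivered in DMSO, and conditioned medium as agonist stimulus; plates incubated 24hr at 37 C and 5% CO2 before a 30min luciferase step.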

[18] = qHTS assay to identify small molecule phospholipidosis (PLD) inducers (AID 1259344; active = well fitted curve in the direction sought with a large enough effect; an effect the other way counts as inactive or inconclusive)
In short: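 Fluorescent phospholipid staining (LipidTOX Red) measured by automated microscopy in fixed HepG2 cells after 24 h treatment; nuclei counterstained with Hoechst 33342; amiodarone as reference inducer.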

[19] = qHTS assay to identify small molecule antagonists of the androgen receptor (AR) signaling pathway using the MDA cell line in the presence of 0.5 nM R1881 - cell viability counter screen (AID 1259242); also: nearly all actives have a fitted effect of over 45% in size; also: potency is read from the fitted curve at half-maximal effect
In short: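 Fluorescence from CellTiter-Fluor, which reports protease activity of live cells, was read 30 min after reagent addition to MDA-kb2 cells that had been incubated 16 hr with compound and 0.5 nM R1881.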

[20] = target: Androgen receptor (Homo sapiens) (UniProt P10275); assay: qHTS assay to identify small molecule antagonists of the androgen receptor (AR) signaling pathway using the MDA cell line in the presence of 0.5 nM R1881 (AID 1259243); also: nearly all actives have a fitted effect of over 50% in size
Sequence of Androgen receptor (Homo sapiens) (P10275 whole entry, looked up): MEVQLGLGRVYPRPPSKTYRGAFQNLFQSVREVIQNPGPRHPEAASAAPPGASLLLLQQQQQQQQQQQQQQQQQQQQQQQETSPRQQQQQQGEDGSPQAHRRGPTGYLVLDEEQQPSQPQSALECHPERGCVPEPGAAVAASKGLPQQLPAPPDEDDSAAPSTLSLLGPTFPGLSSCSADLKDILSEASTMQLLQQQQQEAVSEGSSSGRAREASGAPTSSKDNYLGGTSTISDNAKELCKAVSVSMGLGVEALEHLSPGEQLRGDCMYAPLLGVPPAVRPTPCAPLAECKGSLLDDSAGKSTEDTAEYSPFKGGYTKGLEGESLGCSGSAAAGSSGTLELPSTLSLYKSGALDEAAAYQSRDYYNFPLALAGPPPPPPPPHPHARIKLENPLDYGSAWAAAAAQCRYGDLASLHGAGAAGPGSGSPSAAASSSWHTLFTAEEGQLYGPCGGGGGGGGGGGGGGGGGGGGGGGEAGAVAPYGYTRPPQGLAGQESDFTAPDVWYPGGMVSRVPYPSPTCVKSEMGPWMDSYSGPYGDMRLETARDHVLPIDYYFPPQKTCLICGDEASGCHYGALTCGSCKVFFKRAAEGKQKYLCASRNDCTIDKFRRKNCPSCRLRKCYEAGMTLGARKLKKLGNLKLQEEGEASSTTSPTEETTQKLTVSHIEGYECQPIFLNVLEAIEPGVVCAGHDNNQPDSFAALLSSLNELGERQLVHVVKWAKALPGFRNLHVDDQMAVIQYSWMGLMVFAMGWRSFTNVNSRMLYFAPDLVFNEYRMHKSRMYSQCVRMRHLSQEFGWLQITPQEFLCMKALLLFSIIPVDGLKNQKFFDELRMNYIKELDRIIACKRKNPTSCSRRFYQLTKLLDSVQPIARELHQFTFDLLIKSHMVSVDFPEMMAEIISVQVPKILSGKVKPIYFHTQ
In short: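 Inhibition of R1881 (0.5 nM final) induced reporter signal was measured in human MDA-kb2 cells; note the MMTV promoter also responds to GR. Exposure lasted 16 hr at 37C.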

## O=C1C=CC(=O)N1c1ccc(Cc2ccc(N3C(=O)C=CC3=O)cc2)cc1
[1]
  Potency: inactive
[2]
  Potency: 9.77 µM (active)
[3]
  Potency: 54.9 µM (active)
[4]
  Potency: 12.3 µM (active)
[5]
  Potency: 13.8 µM (active)
[6]
  Potency: 21.9 µM (active)
[7]
  Potency: 49 µM (active)
[8]
  Potency: inactive
[9]
  Potency: 17.4 µM (active)
[10]
  Potency: inactive
[11]
  Potency: inactive
[12]
  Potency: 7.7 µM (active)
[13]
  Potency: 21.7 µM (active)
[14]
  Potency: inactive

## Nc1cc(C(F)(F)F)ccc1S
[1]
  Potency: inactive
[2]
  Potency: inactive
[3]
  Potency: inactive
[4]
  Potency: inactive
[5]
  Potency: inactive
[6]
  Potency: inactive
[7]
  Potency: inactive
[8]
  Potency: inactive
[9]
  Potency: inactive
[10]
  Potency: inactive
[15]
  Potency: inactive
[16]
  Potency: inactive
[11]
  Potency: inactive
[14]
  Potency: inactive
[17]
  Potency: 13.3 µM (active)

## Cc1ccc(O)c2ncccc12
[1]
  Potency: inactive
[2]
  Potency: 8.49 µM (active)
[3]
  Potency: inactive
[4]
  Potency: inactive
[5]
  Potency: inactive
[6]
  Potency: inactive
[7]
  Potency: inactive
[8]
  Potency: inactive
[9]
  Potency: inactive
[10]
  Potency: inactive
[15]
  Potency: 11.9 µM (active)
[18]
  Potency: inactive
[16]
  Potency: inactive
[11]
  Potency: inactive
[12]
  Potency: 1.33 µM (active)
[13]
  Potency: 1.33 µM (active)
[14]
  Potency: inactive
[17]
  Potency: 0.531 µM (active)

## CC(C)=CCOc1ccc(/C=C/C(=O)c2ccc(OCC=C(C)C)cc2OCC(=O)O)cc1
[1]
  Potency: inactive
[2]
  Potency: inactive
[3]
  Potency: inactive
[4]
  Potency: inactive
[5]
  Potency: inactive
[6]
  Potency: inactive
[7]
  Potency: inactive
[8]
  Potency: inactive
[9]
  Potency: inactive
[10]
  Potency: inactive
[19]
  Potency: inactive
[20]
  Potency: inactive
[15]
  Potency: inactive
[18]
  Potency: inactive
[16]
  Potency: inactive
[11]
  Potency: inactive
[12]
  Potency: inactive
[13]
  Potency: inactive
[14]
  Potency: inactive

## CC(C)(C)c1ccc(C(=O)O)cc1
[1]
  Potency: inactive
[2]
  Potency: inactive
[3]
  Potency: inactive
[4]
  Potency: inactive
[5]
  Potency: inactive
[6]
  Potency: inactive
[7]
  Potency: inactive
[8]
  Potency: inactive
[9]
  Potency: inactive
[10]
  Potency: inactive
[19]
  Potency: inactive
[16]
  Potency: inactive
[11]
  Potency: inactive
[13]
  Potency: inactive
[14]
  Potency: inactive
[17]
  Potency: inactive

## Cc1onc(-c2c(Cl)cccc2Cl)c1C(=O)N[C@@H]1C(=O)N2[C@@H]1SC(C)(C)[C@@H]2C(=O)O
[1]
  Potency: inactive
[2]
  Potency: inactive
[3]
  Potency: inactive
[4]
  Potency: inactive
[5]
  Potency: inactive
[6]
  Potency: inactive
[7]
  Potency: inactive
[8]
  Potency: inactive
[9]
  Potency: inactive
[10]
  Potency: inactive
[18]
  Potency: inactive
[16]
  Potency: inactive
[11]
  Potency: inactive
[12]
  Potency: inactive
[13]
  Potency: inactive
[14]
  Potency: inactive
[17]
  Potency: inactive

## N#CC1(c2ccc(F)cc2)CCC(=O)CC1
[1]
  Potency: inactive
[2]
  Potency: inactive
[3]
  Potency: inactive
[4]
  Potency: inactive
[5]
  Potency: inactive
[6]
  Potency: inactive
[7]
  Potency: inactive
[8]
  Potency: inactive
[9]
  Potency: inactive
[10]
  Potency: inactive
[15]
  Potency: inactive
[16]
  Potency: inactive
[11]
  Potency: inactive
[12]
  Potency: inactive
[13]
  Potency: inactive
[14]
  Potency: inactive
[17]
  Potency: inactive

## CC(C)(C)NC(=O)[C@@H]1C[C@@H]2CCCC[C@@H]2CN1C[C@@H](O)[C@H](Cc1ccccc1)NC(=O)[C@H](CC(N)=O)NC(=O)c1ccc2ccccc2n1
[1]
  Potency: inactive
[2]
  Potency: 55.7 µM (active)
[3]
  Potency: inactive
[4]
  Potency: 55.7 µM (active)
[5]
  Potency: 19.7 µM (active)
[6]
  Potency: 19.7 µM (active)
[7]
  Potency: inactive
[8]
  Potency: inactive
[9]
  Potency: inactive
[10]
  Potency: 27.7 µM (active)
[19]
  Potency: 61.9 µM (active)
[15]
  Potency: 61.9 µM (active)
[18]
  Potency: inactive
[16]
  Potency: inactive
[11]
  Potency: inactive
[13]
  Potency: 13.9 µM (active)
[14]
  Potency: inactive
[17]
  Potency: 24.7 µM (active)

## Cc1cccc(CN2CCN(C(c3ccccc3)c3ccc(Cl)cc3)CC2)c1 (configuration not stated)
[1]
  Potency: inactive
[2]
  Potency: inactive
[3]
  Potency: inactive
[4]
  Potency: inactive
[5]
  Potency: inactive
[6]
  Potency: inactive
[7]
  Potency: inactive
[8]
  Potency: inactive
[9]
  Potency: inactive
[10]
  Potency: inactive
[19]
  Potency: inactive
[15]
  Potency: inactive
[18]
  Potency: inactive
[16]
  Potency: inactive
[12]
  Potency: inactive
[13]
  Potency: inactive
[14]
  Potency: inactive
[17]
  Potency: inactive

## CC[C@@]1(O)C(=O)OCc2c1cc1n(c2=O)Cc2cc3c(CN(C)C)c(O)ccc3nc2-1
[1]
  Potency: 23.9 µM (active)
[2]
  Potency: 8.49 µM (active)
[3]
  Potency: 26.8 µM (active)
[4]
  Potency: inactive
[5]
  Potency: 0.0849 µM (active)
[6]
  Potency: inactive
[7]
  Potency: 26.8 µM (active)
[8]
  Potency: inactive
[9]
  Potency: 23.9 µM (active)
[15]
  Potency: 1.88 µM (active)
[18]
  Potency: inactive
[16]
  Potency: inactive
[11]
  Potency: inactive
[17]
  Potency: 1.33 µM (active)

## CCCCCCCCCCC=O
[1]
  Potency: inactive
[2]
  Potency: inactive
[3]
  Potency: inactive
[4]
  Potency: inactive
[5]
  Potency: inactive
[6]
  Potency: inactive
[7]
  Potency: inactive
[8]
  Potency: inactive
[9]
  Potency: inactive
[10]
  Potency: inactive
[19]
  Potency: inactive
[16]
  Potency: inactive
[12]
  Potency: inactive
[13]
  Potency: inactive
[14]
  Potency: inactive
[17]
  Potency: inactive

## Oc1cc2ccccc2c2ccccc12
[1]
  Potency: inactive
[2]
  Potency: 11 µM (active)
[3]
  Potency: inactive
[4]
  Potency: 11 µM (active)
[5]
  Potency: 9.77 µM (active)
[6]
  Potency: 3.47 µM (active)
[7]
  Potency: inactive
[8]
  Potency: inactive
[9]
  Potency: inactive
[10]
  Potency: 21.7 µM (active)
[15]
  Potency: 15.4 µM (active)
[11]
  Potency: 24.3 µM (active)
[13]
  Potency: 6.86 µM (active)
[14]
  Potency: inactive
[17]
  Potency: 4.86 µM (active)
